High-throughput results from PubChem BioAssay.
Shiga inhibitor: inhibitors of Shiga toxin in Vero cells | AID 2315 | inhibition, % at 38.7 µM | Vero cells, Shiga toxin protein synthesis inhibition reporter | actives 9.2% (n = 290,000); in the data active = inhibition mostly above about 28%, no sharp cut-off; inactive = mostly below about 43%
CHX counter: counter-screen for Shiga toxin inhibitors: cycloheximide protein synthesis inhibition. cell reporter, cycloheximide protein synthesis inhibition counterscreen. max response, %. actives 12% (n = 300,000); in the data active = max response mostly above about 13%, no sharp cut-off; inactive = mostly below about 14%; also: read at 38.3 µM for the half of the compounds with a filed dose
Sm TGR inh: inhibitors of Schistosoma mansoni thioredoxin glutathione reductase. purified TGR, DTNB reduction, TNB absorbance 405 nm. actives 3% (n = 360,000). Q962Y6. Potency, µM (titrated, usually from 114 µM), actives largely listed as inhibitors; active = well fitted inhibition curve with a large enough effect; inconclusive = small, poorly fitted or top-dose-only effect; inactive = no such curve, though single readings can be large or run the other way; also: nearly all actives have a fitted effect of over 60% in size
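TGR 20 nM + NADPH 100 uM (dispensed conc.), cpd preinc 15 min RT; start with NADPH (500 uM addition) then DTNB (15 mM addition). Kinetic TNB absorbance, 405 nm filter. Four-parameter Hill fit across titration.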
FMDV inh: blocks foot and mouth disease virus; FMDV antiviral cell-based qHTS; Potency, µM (doses to about 57.9 µM), usual class: inhibitors; actives 1.2% (n = 410,000); AID 1159524; calls by dose curve; tested in HEK293T cells; also: read-out not given here; nearly all actives have a fitted effect of over 45% in size
Of the large screens only hits and unclear results are named; the others gave an inactive call. Shown are actives, neighbours in structure and some others; about 12% of the full set was active somewhere.

Cc1nc(SCC(=O)NC(=O)NCc2ccco2)nc(C)c1C	Sm TGR inh 40µM
COC(=O)c1cccc(CSc2nnc(C)s2)c1	Shiga inhibitor 97, CHX counter 23
CN(CC(=O)Nc1cccc(F)c1)C(=O)c1ccc(OCc2cn3ccccc3n2)cc1	none (no result: Shiga inhibitor, CHX counter, Sm TGR inh)
O=C(NCCc1c[nH]c2ccccc12)c1ccco1	CHX counter 18
Cc1ccc(N(CC(O)COCc2ccco2)S(=O)(=O)c2ccc(C)cc2)cc1 (stereo not given)	Sm TGR inh 8.9µM
O=C(Nc1ccc(C(=O)N2CCCCC2)cc1)c1ccccc1Cl	none
O=C(CSc1nnc(CNC(=O)c2c(F)cccc2Cl)o1)Nc1ccccc1F	none (no result: Shiga inhibitor, CHX counter)
Cc1ccnc(NC(=O)CCCc2c[nH]c3ccccc23)c1	Shiga inhibitor 46, CHX counter 23
Cc1cc(C)n(-c2ccc(C(=O)NC(C)C)cc2)n1	none
COc1ccc(/C=C/c2cc(-c3ccc(C)cc3)o[n+]2C)cc1	FMDV inh 2.8µM
Cc1csc(CN(C)C(=O)c2sc3ncnc(NCC4CCCO4)c3c2C)n1 (stereo not given)	none (no result: Shiga inhibitor, CHX counter, Sm TGR inh)
CC1CCN(CC(=O)c2cccs2)CC1	Shiga inhibitor 37, CHX counter 13
COc1ccccc1NC(=O)Cc1nnc(SCC(=O)c2ccccc2)n1C	none
COc1ccc(C2C=C(c3ccccc3)Nc3nc(NS(=O)(=O)c4ccccc4)nn32)cc1 (stereo not given)	none (no result: Shiga inhibitor, CHX counter)
O=C(Nc1ccc(-c2nc3cc(NC(=O)c4ccc(Cl)cc4)ccc3o2)cc1)c1ccc(Cl)cc1	none (no result: Shiga inhibitor, CHX counter)
CCCc1ccc2oc(C(=O)N(C)Cc3cnccn3)c(C)c2c1	Sm TGR inh inconclusive
O=C(N/N=C/C=C/c1ccccc1[N+](=O)[O-])c1ccncc1	none
Nc1ccc2ccccc2c1N=Nc1ccccc1	none (no result: Shiga inhibitor, CHX counter, Sm TGR inh)
C1=NN(c2ccccc2)C=NN1c1ccccc1	none (no result: Shiga inhibitor, CHX counter, Sm TGR inh)
O=C(COC(=O)c1cccnc1Cl)Nc1ccc2c(c1)OCCO2	Shiga inhibitor 115, CHX counter 49
O=C(/C=C/c1ccccc1)Nc1nc2n(n1)C(c1ccc(F)cc1)C=C(c1ccccc1)N2 (stereo not given)	none (no result: Shiga inhibitor, CHX counter)
Cc1c(Cl)cccc1NC(=O)CSc1nc(=O)n(Cc2ccco2)c2c1CCC2	Sm TGR inh 39.8µM (no result: Shiga inhibitor, CHX counter)
CCN(CC)c1ccc(C(=O)OCC(=O)Nc2sccc2C#N)cc1	Shiga inhibitor 39.4, CHX counter 27.5
COc1cc(NC(=O)c2ccccn2)cc(OC)c1OC	none
Cc1ccc(NC(=O)CCc2nnc3ccc(NCc4ccco4)nn23)cc1	CHX counter 35.3
Cc1cccc(NC(=O)C2CCN(C(=O)[C@@H]3Cc4ccccc4CN3)CC2)c1	none
CSc1ccc(C(=O)C2CCCN(C(=O)CCCn3cncn3)C2)cc1 (stereo not given)	CHX counter 11
O=C(Nc1ccc2c(c1)OCCO2)C1CCN(S(=O)(=O)c2cccs2)CC1	CHX counter 24
O=S(=O)(NC(=S)NC1CCCCC1)c1ccc(Br)cc1	Sm TGR inh 22.4µM
CCOC(=O)C(=CNc1nc(-c2ccc3ccccc3c2)cs1)C(=O)OCC	Shiga inhibitor 38, CHX counter 27
COc1cccc(OC)c1C(=O)NNC(=O)c1cccnc1	CHX counter 18.2
Cc1ccc(-c2cc(C(=O)N3CCCC(C(F)(F)F)C3)c3ccccc3n2)o1 (stereo not given)	Sm TGR inh 28.2µM (no result: Shiga inhibitor, CHX counter)
CCOc1ccc(C(=O)NCC(=O)OCc2cc(C(C)=O)ccc2OC)cc1	Sm TGR inh 7.08µM
Cc1nc2cnc(N3CCNCC3)nc2n(-c2ccccc2)c1=O	none (no result: Shiga inhibitor, CHX counter, Sm TGR inh)
CC(NC(=O)C1CCOCC1)c1nnc2n1CCN(Cc1ccc(F)cc1)CC2 (stereo not given)	none (no result: Shiga inhibitor, CHX counter, Sm TGR inh)
O=C(CCCOc1ccccc1)Nc1cccc([N+](=O)[O-])c1	Shiga inhibitor 82, CHX counter 21
O=C(Nc1ccc(F)cc1F)N1CCCN(c2ccc([N+](=O)[O-])cn2)CC1	FMDV inh inconclusive
C/C(=N\NC(=O)c1ccccc1O)c1ccc(NC(=O)Cc2ccccc2)cc1	Shiga inhibitor 41.4, CHX counter 28.9
CCOC(=O)N1CCN(CC(=O)c2ccc3c(c2)CCN3C(C)=O)CC1	Sm TGR inh 20µM
CC(C)NC(=O)c1cc2cc(Br)ccc2oc1=O	Shiga inhibitor 86, CHX counter 30
CCOC(=O)C1CCCN(C(=O)CCCn2nnnc2CN2CCOCC2)C1 (stereo not given)	Sm TGR inh 40µM
Cc1cc(C)c2nc(NCc3ccccc3O)sc2c1	Shiga inhibitor 114, CHX counter 22
Cc1nccc(-c2ccc3c(c2)OCO3)n1	none
Cc1sc(NC(=O)c2ccccc2)c(C#N)c1-c1ccccc1	Shiga inhibitor 26, CHX counter 43
CCN(CC)CCC(c1ccc(N(C)C)cc1)c1c(OC)cc(OC)c2c1OC(=O)CC2c1ccc(N(C)C)cc1 (stereo not given)	none (no result: Sm TGR inh, FMDV inh)
COc1c(C(=O)NNC(=O)c2ccccc2)csc1Br	Shiga inhibitor 48.5, CHX counter 35.5
CN(C)C(=O)c1c(NC(=O)c2ccccc2)sc2c1CCC2	Sm TGR inh inconclusive
O=C(Nc1ccncc1)Nc1ccc(F)c(Cl)c1	none
O=C(Cc1cccs1)N/N=C/C(Cl)=C/c1ccccc1	Shiga inhibitor 118, CHX counter 31
O=C(C=Cc1cccs1)c1cccs1	none (no result: Shiga inhibitor, CHX counter, Sm TGR inh)
CCn1cc(C(=O)N2CCN(c3ccccc3)CC2)c(=O)c2cc(S(=O)(=O)N3CCCC3)ccc21	none (no result: Shiga inhibitor, CHX counter)
CCS(=O)(=O)N1CCCc2cc(C(=O)Nc3cccc(C(C)=O)c3)ccc21	none (no result: Shiga inhibitor, CHX counter)
CCc1ccccc1NC(=O)CSc1ncc2c(n1)-c1ccccc1N(C)S2(=O)=O	none (no result: Shiga inhibitor, CHX counter)
COc1cccc(NC(=O)COC(=O)c2c(F)cccc2Cl)c1	Shiga inhibitor 95, CHX counter 37
COc1ccc(/C(C)=N/Nc2nccnc2Cl)cc1	none (no result: Shiga inhibitor, CHX counter)
COc1cc(NC(=O)C2CCN(S(=O)(=O)c3ccc4c(c3)oc(=O)n4C)CC2)cc(OC)c1	none (no result: Shiga inhibitor, CHX counter)
Cc1ccsc1C(=O)NNC(=O)C1CC=CCC1C(=O)O (stereo not given)	Shiga inhibitor active, CHX counter 45.0
CCc1ccccc1Nc1cc(C(=O)NCc2ccc(C)cc2)c2ccccc2n1	none (no result: Shiga inhibitor, CHX counter)
Cc1cccc(C(=O)NNc2ncnc3c2cnn3C)c1	CHX counter 30
COc1ccc(-c2noc(-c3ccccc3F)n2)cc1	Shiga inhibitor 91, CHX counter 51
O=C(N/N=C/c1ccccc1OC(=O)N1CCOCC1)c1cccs1	CHX counter 35
COc1cccc(NC(=O)N2CCCC2)c1	Shiga inhibitor 54
Cc1cccc(C)c1NC(=O)CN(C)C(=O)c1ccc(COc2ccccc2)cc1	CHX counter 20
CCc1nc2nc(C)cc(Nc3ccc(Br)cc3F)n2n1	none (no result: Shiga inhibitor, CHX counter)
O=C(Nc1cccc(Cl)c1)N1CCCCCC1	CHX counter 14.9
O=C(Cn1nc(-c2ccccc2)c2ccccc2c1=O)Nc1ccccn1	CHX counter 46
Cc1ccc(NC(=S)NCC2CCCO2)cc1 (stereo not given)	none
COc1ccc(OC)c(C2=NO[C@@](CC(=O)O)(C(=O)Nc3ccc4c(c3)OCCO4)C2)c1	Shiga inhibitor 76.8, CHX counter 64.6, Sm TGR inh 12.6µM
O=C(CN(Cc1ccc(Br)cc1)S(=O)(=O)c1ccccc1)NCc1ccccn1	none
